IL-1B inflam inh: blocks inflammasome-driven IL-1 beta release; AID 743279; THP-1 LPS/ATP IL-1B secretion, AlphaLISA, 16 h; active compounds read low; actives 4.7% (n = 360,000); activity change, % at 57.5 µM; in the data active = activity change below about -50%; inconclusive = mostly about -30% to -49%; also: % is scaled to controls: 0 for no effect and ±100 for the full control effect
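Secreted IL-1B measured by AlphaLISA bead assay after 16 h compound exposure of THP-1 cells; compounds (final up to 57.5 uM) added 1 h before LPS (250 ng/mL) and ATP (1.25 mM) stimulation; lower signal means less secretion.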
TGFb SMAD3 inh: TGF-b pathway inhibition. Potency, µM (titrated, usually from 46.1 µM), for inactives: top-dose activity, negative = inhibition, hits mostly inhibitors. HepG2 CAGA-GFP TGF-b/SMAD3 reporter, GFP fluorescence, 18 h; TGF-beta stimulated, 500 pg/mL final. actives 1.2% (n = 410,000); also: potency is read from the fitted curve at half-maximal effect; % is scaled to controls: 0 for no effect and ±100 for the full control effect; nearly all actives have a fitted effect of over 65% in size
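GFP signal (ex488/em500-530) from TGF-beta-stimulated HEPG2 CAGA-GFP cells, 500 pg/mL final, 18 h at 37 degrees C in DMEM plus 1% FBS, normalized to unstimulated and DMSO-stimulated controls.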
DT40 TDP1 CPT: DT40-hTDP1 cell growth loss with CPT. chicken DT40 Tdp1-/-;hTDP1 cells + 20 nM CPT, ATP luminescence, 48 h. Potency, µM (highest dose often 46.2 µM), for the others: at the top dose activity change, negative = growth inhibition, hits mostly inhibitors. actives 12% (n = 420,000); also: potency is read from the fitted curve at half-maximal effect; % is scaled to controls: 0 for no effect and ±100 for the full control effect; nearly all actives have a fitted effect of over 55% in size
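Chicken DT40 Tdp1-/- cells stably complemented with human TDP1 were seeded at 400 cells/well in medium containing 20 nM camptothecin, exposed to pin-transferred compounds, and grown at 37 °C for at least 48 hr. Viability was read as ATP luminescence.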
TDP1 cell noCPT: qHTS for Inhibitors of human tyrosyl-DNA phosphodiesterase 1 (TDP1): qHTS in cells in absence of CPT; DT40 Tdp1-/- hTDP1 cells, no CPT, ATP luminescence, 48 h; Potency, µM (top dose mostly 46.2 µM), inactives show at the highest dose activity change, negative = growth inhibition, actives largely listed as inhibitors; actives 15% (n = 420,000); also: potency is read from the fitted curve at half-maximal effect; % is scaled to controls: 0 for no effect and ±100 for the full control effect; nearly all actives have a fitted effect of over 55% in size
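Stably hTDP1-transfected Tdp1-null chicken DT40 cells were treated with library compounds minus camptothecin and grown for at least 48 hr at 37 °C, after which cellular ATP was quantified by luminescence.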
TDP1 block: blocks human tyrosyl-DNA phosphodiesterase 1. recombinant TDP1, AlphaScreen DNA substrate cleavage. Potency, µM (series often up to 130 µM), inactives show top-dose activity change, negative = inhibition, hits mostly inhibitors. actives 0.28% (n = 350,000). AID 485290; also: potency is read from the fitted curve at half-maximal effect; % is scaled to controls: 0 for no effect and ±100 for the full control effect; nearly all actives have a fitted effect of over 40% in size
Target sequence (Q9NUW8 whole entry, looked up): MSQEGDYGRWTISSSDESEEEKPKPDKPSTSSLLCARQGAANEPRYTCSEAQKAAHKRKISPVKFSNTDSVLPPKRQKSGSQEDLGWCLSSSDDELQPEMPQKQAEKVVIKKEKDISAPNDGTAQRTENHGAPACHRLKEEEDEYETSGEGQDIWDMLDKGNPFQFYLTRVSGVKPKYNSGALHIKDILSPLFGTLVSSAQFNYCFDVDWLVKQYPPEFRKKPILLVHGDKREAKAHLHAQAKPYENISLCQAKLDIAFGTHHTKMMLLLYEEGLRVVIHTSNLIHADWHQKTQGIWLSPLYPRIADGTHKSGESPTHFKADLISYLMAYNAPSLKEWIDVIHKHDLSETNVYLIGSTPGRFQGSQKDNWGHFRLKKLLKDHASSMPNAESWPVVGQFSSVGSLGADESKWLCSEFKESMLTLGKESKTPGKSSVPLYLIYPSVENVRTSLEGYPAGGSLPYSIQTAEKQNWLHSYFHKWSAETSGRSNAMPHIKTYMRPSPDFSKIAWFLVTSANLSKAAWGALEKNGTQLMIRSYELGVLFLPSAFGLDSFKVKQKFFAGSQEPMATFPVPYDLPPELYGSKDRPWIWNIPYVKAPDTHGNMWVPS
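Tdp1 1 nM final; 15 min RT w/ cpd; substrate 15 nM, 5 min; beads 10 ug/ml, 10 min; AlphaScreen read. Neg ctrl: no enzyme.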
HepG2 tox: kills HepG2 cells in TGF-b inhibitor counter-screen. HepG2 CAGA-GFP viability, ATP luminescence, 18 h. Potency, µM (highest dose often 46.1 µM), for the others: top-dose activity change, negative = cytotoxicity, most hits filed as cytotoxic. actives 0.76% (n = 410,000). AID 588856; also: potency is read from the fitted curve at half-maximal effect
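HepG2 CAGA-GFP cells (1000/well, DMEM with 1% FBS) received compound, then TGF-beta at 500 pg/mL final, and were incubated 18 hours at 37 degrees C. Viability was read by CellTiter-Glo luminescence. Media-only wells were set as complete cell-killing and DMSO as no toxicity.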
* = called active by the depositor; ? = inconclusive; nt = not tested or not shown; ! = a repeat was not active. In the library only some 19% were active in any assay of this set; here they are far more common. Unless noted, calls follow the shape of the dose curve; as a rule, active = well fitted curve in the direction sought with a large enough effect; inconclusive = small, poorly fitted or top-dose-only effect, or another doubt; inactive = no such curve, though single readings can be large; an effect the other way counts as inactive or inconclusive.

SMILES	IL-1B inflam inh	TGFb SMAD3 inh	DT40 TDP1 CPT	TDP1 cell noCPT	TDP1 block	HepG2 tox
N#CC1C(=O)c2ccccc2C1c1ccccc1 (centres undefined)	-103.7*	?	?	?	nt	14.1µM*
CCC(c1nc2ccccc2[nH]1)N(Cc1cccnc1)C(=O)c1cc(-c2ccccc2)on1 (centres undefined)	-12.2	?	?	18.4µM*	nt	-15.6%
Cc1noc(C)c1NC(=O)N(C)C[C@H]1Oc2c(NC(=O)C3CCCCC3)cccc2C(=O)N([C@H](C)CO)C[C@@H]1C	24.6	-4.5%	4.8%	0.7%	1.2%	-26.6%
COc1cccc(NC(=O)CCCn2c(=O)c3cccn3c3cccnc32)c1	nt	-12.9%	?	20.6µM*	2.6%	-9.2%
COc1ccc(-c2nc(SCCOc3cc(C)ccc3C(C)C)n3[nH]c(=O)cc3n2)cc1	nt	?	?	18.4µM*	2.6%	-20.7%
O=C(COC(=O)c1c(F)cccc1Cl)NCC1CCCCC1	18.2	16.1%	?	-14.5%	-0.1%	-18.3%
CC(=O)c1ccc(NC(=O)C2CCCN(c3ncnc4c3nc3n4CCCCC3)C2)cc1 (centres undefined)	-61.1*	14.6%	?	13µM*	6.5%	3.2%
COc1ccc2c(c1)CC(C(=O)Nc1c(C)cc(C)cc1C)CO2 (centres undefined)	nt	-15.9%	?	?	4.1%	3.8%
Cc1cccc(CCN2C(N(C)C)=NC[C@@H]2CC(C)C)c1	-0.9	-11.0%	?	?	-1.5%	-15.4%
CN(CCCNC(=O)c1ccc(CS(=O)c2ccc(Br)cc2)o1)Cc1ccccc1 (centres undefined)	-0.4	7.3%	-13.0%	21.8%	2.9%	1.4%
CCC(C)N(CC(=O)Nc1cccc(C)c1C)C(=O)CCl (centres undefined)	-110.5*	22.4µM*	?	2.31µM*	-2.7%	-49.1%
COc1ccccc1-c1nnc(SCC#CCOC(=O)c2ccc(F)cc2)o1	nt	nt	nt	nt	-4.5%	nt
Cc1cccc(-n2cc(CN3CCCN(C=O)CC3)c(-c3cccc(F)c3)n2)c1	-11.0	-18.6%	?	?	0.0%	-31.5%
COc1ccc(-c2csc(NC(=O)Cc3ccccc3F)n2)cc1OC	-63.8*	?	?	25.9µM*	6.6%	-2.0%
CCN(CC)S(=O)(=O)c1cccc(NC(=O)/C=C/c2cccc([N+](=O)[O-])c2)c1	17.0	?	?	29.1µM*	4.2%	-10.8%
CC(C)Cc1ccc(CN2CCCC(NC(=O)c3cccc(-n4cnnc4)c3)C2)cc1 (centres undefined)	-50.6*	0.4%	20.6µM*	23.1µM*	4.2%	-34.9%
N#Cc1cccc(NC(=O)N2CCCC3(CCN(C(=O)c4ccco4)CC3)C2)c1	nt	nt	-6.5%	-2.8%	nt	nt
O=C(NCCN1C(=O)S/C(=C\c2ccccc2F)C1=O)C1=COCCO1	1.6	-0.6%	?	2.91µM*	0.1%	0.0%
Cc1ccc(NC(=O)c2nc(S(=O)(=O)Cc3ccc(F)cc3)ncc2Cl)cc1C	nt	5.62µM*	3.66µM*	2.31µM*	4.7%	7.08µM*
COC(=O)c1ccc(C(=O)OC)c(NC(=S)N2CCN(c3cccc(Cl)c3)CC2)c1	0.0	?	-22.1%	?	3.4%	7.4%
O=C(NCc1ccccc1)c1ccc(OC2CSC2)cc1	-12.5	0.8%	-4.7%	-10.1%	-3.3%	-1.0%
C=CCn1cc(C(=O)NCCN(CC)CC)c(=O)c2cc(S(=O)(=O)N3CCCCCC3)ccc21	-25.5	10.2%	?	6.9%	1.8%	-1.2%
CCc1cc2c(=O)n(Cc3ccco3)c(SCC(=O)N3CCCc4ccccc43)nc2s1	-27.5	-6.9%	25.9µM*	?	4.2%	-15.9%
